hgDAF-12 ag: H. glycines DAF-12 receptor agonists, primary screen, cell-based, luminescence, HEK293, GAL4 fusion, UAS-luciferase. AID 687014, 2013. HEK293 GAL4-hgDAF12 UAS-luciferase reporter, agonist luminescence; normalized to butyrate control. Nuclear hormone receptor DAF-12 (Heterodera glycines), GAL4 fusion. activation, % at 6.8 µM. 370,000 compounds, 1.8% hits;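 active = activation above a cutoff set at the mean of all screened compounds plus 3 SD, cut at about 10% in these data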
AHR activator: AHR activators, primary screen, cell-based, luminescence, luciferase reporter, human | Aryl hydrocarbon receptor (Homo sapiens), P35869 | AHR-responsive luciferase reporter cells | activation, % at 5 µM | 320,000 compounds, 2.5% hits | AID 2796, 2010; in the data active = activation above about 47%
DAX1 inh-1: DAX1 (NR0B1) inhibitors on StAR promoter, primary screen, cell-based, luminescence, SF-1 (NR5A1), full-length DAX-1. HEK293T StAR-luciferase reporter, SF-1/DAX-1 repression relief. 370,000 compounds, 1.1% hits. inhibition, % at 6.8 µM;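 active = inhibition above the mean over all tested compounds plus 3 SD, cut at about 3.6% in these data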;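 also: higher inhibition means more luminescence from relief of DAX-1 repression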
DAX1 inh-2: DAX1 (NR0B1) inhibitors, primary screen, cell-based, HEK293, Gal4-DAX1, luciferase luminescence; inhibition, % at 6.75 µM; Nuclear receptor subfamily 0 group B member 1 (Homo sapiens), P51843; HEK293 Gal4-DAX1 luciferase reporter; AID 504766, 2011; 340,000 compounds, 0.99% hits;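 active = inhibition above the mean over all tested compounds plus 3 SD, cut at about 4.2% in these data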;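 also: inhibition shows as a rise in luminescence from relieved DAX1 repression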
Target sequence (P51843 207-470 limits assumed): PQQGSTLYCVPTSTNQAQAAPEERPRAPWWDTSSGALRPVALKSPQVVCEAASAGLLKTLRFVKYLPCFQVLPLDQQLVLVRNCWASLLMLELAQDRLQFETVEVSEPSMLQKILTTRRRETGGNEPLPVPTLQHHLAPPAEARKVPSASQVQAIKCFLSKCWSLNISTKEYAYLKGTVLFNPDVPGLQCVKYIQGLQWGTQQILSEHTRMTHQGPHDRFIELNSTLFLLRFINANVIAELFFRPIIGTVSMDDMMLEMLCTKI
hcDAF-12 act: H. contortus DAF-12 nuclear receptor activators, primary screen, cell-based, luminescence, HEK293, lit1-tk-luc reporter. 370,000 compounds, 1.4% hits. activation, % at 6.8 µM. HEK293 hcDAF-12 lit1-tk-luc reporter; 0% DMSO, 100% Δ7-dafachronic acid;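 active = activation above the mean of all tested compounds plus 3 SD, cut at about 5.5% in these data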
ssDAF-12 act: S. stercoralis DAF-12 nuclear receptor activators, primary screen, cell-based, luminescence, HEK293, GRIP1 co-expression, lit1-tk-luc. Nuclear hormone receptor DAF-12 (Strongyloides stercoralis). HEK293 ssDAF-12/GRIP1 lit1-tk-luc reporter; % of 3 µM dafachronic acid response. activation, % at 6.8 µM. 370,000 compounds, 1% hits;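 active = activation above the mean over all tested compounds plus 3 SD, cut at about 0.9% in these data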
AHR act cf: AHR activators, confirmation, cell-based, luminescence, luciferase reporter, human; shares compounds with AHR activator; 2,300 compounds, 87% hits; activation, % at 9 µM; human cells, AHR-responsive luciferase reporter; in the data active = activation above about 49%;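 also: HepG2 hepatoma cells carrying a DRE-driven firefly luciferase reporter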
PXR counter: human PXR activators, counter-screen for AHR activator project, cell-based, luciferase luminescence | shares compounds with AHR activator | cell-based PXR reporter | activation, % at 11.6 µM | 2,300 compounds, 88% hits; in the data active = activation above about 11%;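 also: human hepatoma DPX-2 cells expressing full-length human PXR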
Target sequence (O75469 whole entry, looked up): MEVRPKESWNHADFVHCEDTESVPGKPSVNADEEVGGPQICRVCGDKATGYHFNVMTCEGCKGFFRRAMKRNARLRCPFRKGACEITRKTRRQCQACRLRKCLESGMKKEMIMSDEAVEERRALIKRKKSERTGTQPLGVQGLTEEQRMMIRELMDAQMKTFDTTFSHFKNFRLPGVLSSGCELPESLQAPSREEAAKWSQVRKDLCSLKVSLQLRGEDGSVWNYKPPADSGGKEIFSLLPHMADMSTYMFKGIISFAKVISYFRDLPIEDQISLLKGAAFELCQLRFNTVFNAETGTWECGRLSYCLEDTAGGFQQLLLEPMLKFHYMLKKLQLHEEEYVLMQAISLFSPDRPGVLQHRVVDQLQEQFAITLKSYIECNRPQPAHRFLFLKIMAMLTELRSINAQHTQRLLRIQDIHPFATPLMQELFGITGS
DAX1 conf: DAX1 (NR0B1) inhibitors relieving SF-1 repression, confirmation, cell-based, luminescence, HEK293T, full-length DAX-1, SF-1 activated StAR promoter; HEK293T StAR-promoter luciferase reporter, SF-1/DAX-1 repression; inhibition, % at 6.8 µM; shares compounds with DAX1 inh-1; 2,400 compounds, 87% hits;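 active = inhibition above the average of every tested compound plus 3 SD, cut at about 3.8% in these data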
SF1 AF2mut Luc: StAR reporter signal changes without DAX1, counter-screen for DAX1 inhibitor project, cell-based, luminescence, AF-2 mutant SF-1, transactivation. HEK293 StAR-luciferase, SF-1 AF2 mutant. inhibition, % at 6.8 µM. shares compounds with DAX1 inh-1. 2,400 compounds, 78% hits. AID 652136, 2013;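 active = inhibition above the mean of all tested compounds plus 3 SD, cut at about 3% in these data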
LXR ag: LXR agonists, Gal4 luciferase reporter, confirmation, counter-screen for hcDAF-12 agonist project, cell-based, luminescence, HEK293, H. contortus campaign; shares compounds with hcDAF-12 act; HEK293 Gal4-LXR tk-luc reporter, 24 h; normalized: DMSO 0%, positive control 100%; activation, % at 6.8 µM; 3,400 tested, under 10 active; AID 743027, 2013;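 active = mean percent activation of the reporter above a cutoff set as the average over tested compounds plus their standard deviation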
hcDAF12 ag: H. contortus DAF-12 receptor agonists, confirmation, cell-based, luminescence, HEK293, lit1-tk-luc, triplicate. shares compounds with hcDAF-12 act. 3,400 compounds, 61% hits. HEK293 hcDAF-12 lit1-tk-luc reporter; % of Δ7-dafachronic acid response. activation, % at 6.8 µM;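 active = mean activation across triplicate tests above the threshold derived from the earlier primary screen, cut at about 5.5% in these data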
hgDAF12 conf: H. glycines DAF-12 receptor agonists, confirmation, cell-based, luminescence, HEK293, GAL4-LBD fusion; activation, % at 6.8 µM; 3,300 compounds, 80% hits; AID 743050, 2013; HEK293 GAL4-hgDAF12 luciferase reporter, agonist mode; percent of butyrate response; shares compounds with hgDAF-12 ag;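 active = mean activation over triplicate wells above the hit cutoff derived from the earlier primary screen, cut at about 11% in these data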
LXRb DAF12 ctr: LXR agonists, Gal4 luciferase reporter, confirmation, counter-screen for hgDAF-12 agonist project, cell-based, luminescence, HEK293, H. glycines campaign. shares compounds with hgDAF-12 ag. 24 h. activation, % at 6.8 µM. 3,300 tested, under 10 active;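 active = mean activation of the triplicate above a set limit carried over from the primary screen, none filed active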
A number is an active result; – = inactive; · = no result shown. An excerpt weighted towards active compounds, which were near 5.7% of everything screened.

SMILES	hgDAF-12 ag	AHR activator	DAX1 inh-1	DAX1 inh-2	hcDAF-12 act	ssDAF-12 act	DAX1 conf	SF1 AF2mut Luc	others
CCc1ccc(N2C(=O)NC(=O)/C(=C/c3cccn3CCOc3ccc(C(C)CC)cc3)C2=O)cc1 (stereo not drawn)	–	–	–	–	–	–	·	·
Cc1ccc2ccccc2c1NC(=O)CNC1CCCCC1	–	–	–	–	–	–	·	·
Cc1cc2c(cc1C)NP(=S)(c1ccccc1)N2	19.2	·	10.5	–	8.0	1.2	13.1	8.4	LXR ag=–;hcDAF12 ag=12.8
Cc1cc(OCC(=O)N2CCCN(C)CC2)ccc1Cl	–	–	5.2	–	–	–	–	–
CC1CN(CC(=O)c2ccccc2Cl)CC(C)O1 (stereo not drawn)	–	–	–	–	–	–	·	·
Cc1nn(Cc2ccccc2Cl)c(C)c1C(=O)OCC(=O)NC1CCCC(C)C1C (stereo not drawn)	–	–	–	–	–	–	·	·
CCOC(=O)[C@]12Cc3c(cc(OC)c(OC)c3OC)[C@H]1N(C)C(=O)c1cc(OC)ccc12	–	·	4.7	·	–	–	9.5	13.8
Nc1ccccc1C(=O)OCCc1ccccc1	23.5	–	5.6	–	10.8	–	12.8	4.1	LXR ag=–;hcDAF12 ag=9.7;hgDAF12 conf=14.6;LXRb DAF12 ctr=–
C/C1=C\[C@@H](C)C/C=C/[C@H]2[C@@H]3O[C@]3(C)[C@@H](C)[C@H]3[C@H](Cc4c[nH]c5ccccc45)NC(=O)[C@]32C(=O)/C=C/C(=O)[C@@H]1O	·	–	·	–	·	·	·	·
CC/C(=N\NC(=O)c1ccccc1)c1c(O)n(C2CCCCC2)c(=O)[nH]c1=O	14.6	–	4.8	–	–	–	–	–	hgDAF12 conf=–;LXRb DAF12 ctr=–
C(=NN1CCCCCC1)c1c[nH]c2ccccc12	–	·	–	–	–	–	·	·
C[C@H]1CCCC(=O)CCC/C=C/c2cc(O)cc(O)c2C(=O)O1	–	–	–	–	–	–	·	·
Cc1cc(N=Nc2ccccc2C)ccc1N	15.5	80.4	–	6.0	–	–	·	·	AHR act cf=129.6;PXR counter=11.6;hgDAF12 conf=13.2;LXRb DAF12 ctr=–
CCOC(=O)[C@]12Cc3c(cc(OC)c(OC)c3OC)[C@H]1N(C(C)C)C(=O)c1ccccc12	–	·	5.5	·	–	–	4.6	6.4
COc1ccc(-c2cc(=Nc3ccccc3)c3cc(C)ccc3o2)cc1	21.8	–	5.1	–	7.3	–	6.1	4.3	LXR ag=–;hcDAF12 ag=–;hgDAF12 conf=18.3;LXRb DAF12 ctr=–
COc1ccc(-c2cc(=O)c3c(OC)c(OC)c(OC)cc3o2)cc1	–	–	–	–	–	–	·	·
CCOC(=O)[C@]12Cc3ccccc3[C@H]1N(C(C)C)C(=O)c1cc(OC)ccc12	–	·	7.0	·	–	–	6.0	15.9
Cc1ccc2c(c1N)C(=O)c1ccccc1C2=O	15.9	72.6	5.3	–	–	–	10.7	5.8	hgDAF12 conf=13.2;LXRb DAF12 ctr=–
CO[C@H]([C@H](C)/C=C/N(C)C=O)[C@@H](C)C(=O)CC[C@H](C)[C@H](O)[C@H](C)[C@H]1OC(=O)/C=C/C(C)=C/[C@H](O)[C@H](OC)C[C@@H]2C=CC[C@@H](C[C@H](OC)[C@@H](CO)[C@@H](OC)C[C@@H](OC)[C@@H]1C)O2	–	·	·	·	–	–	·	·
COc1ccc(-c2cc(=NCCC(=O)O)c3cc(C)ccc3o2)cc1	23.5	·	7.0	–	6.5	–	12.6	8.8	hgDAF12 conf=10.5;LXRb DAF12 ctr=–
C[C@]12CC[C@H](O)C[C@H]1CC[C@@H]1[C@@H]2CC[C@]2(C)C(=O)CC[C@@H]12	–	–	–	4.3	–	–	·	·
Cc1ccc(-n2c(O)c(C=NCCN(C)C)c(=O)[nH]c2=O)cc1	–	–	–	–	–	–	·	·
C[C@H]1CCC/C=C/[C@@H]2C[C@H](O)C[C@H]2[C@H](O)/C=C/C(=O)O1	–	–	4.4	–	–	–	10.2	–
CCC(=NCCCN(C)C)c1c(O)n(-c2ccc(OC)cc2)c(=O)[nH]c1=O	–	–	–	–	–	–	·	·
CCN(C(=O)Oc1ccccc1)c1ccc(C(O)(C(=O)OC)C(F)(F)F)cc1 (stereo not drawn)	–	–	–	–	–	–	·	·

High-throughput results from PubChem.
